Assay outcomes deposited in PubChem BioAssay by several laboratories.
The full list was thinned out, with hits kept by preference.
GluA2 TARP mod: modulates AMPAR-stargazin complexes | 40,000 compounds, 3.5% hits | AID 1259245 | O88602+P19491 | calls only at 30 µM | HEK293 GluA2+stargazin, membrane potential dye (FDSS), glutamate EC50; hits were called plate by plate, in both directions;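 active means any of four per-well response measures lying three or more SD from its plate-wide compound average, in either direction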
GIRK2 activator: Activates human GIRK2-containing potassium channels; HEK293 GIRK2/NPY4 cells, thallium flux fluorescence; 34,000 tested, under 10 active; P48051; activation (% efficacy), % for hits at 37.5 µM;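 active means primary screen hit, no activity in plain HEK293 cells, and in GIRK2-only cells above 5% efficacy rising with concentration; inactive means the rest, including fluorescent compounds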;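 further: efficacy is normalized control-subtracted fluorescence 15 s after thallium addition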
Target sequence (P48051 whole entry, looked up): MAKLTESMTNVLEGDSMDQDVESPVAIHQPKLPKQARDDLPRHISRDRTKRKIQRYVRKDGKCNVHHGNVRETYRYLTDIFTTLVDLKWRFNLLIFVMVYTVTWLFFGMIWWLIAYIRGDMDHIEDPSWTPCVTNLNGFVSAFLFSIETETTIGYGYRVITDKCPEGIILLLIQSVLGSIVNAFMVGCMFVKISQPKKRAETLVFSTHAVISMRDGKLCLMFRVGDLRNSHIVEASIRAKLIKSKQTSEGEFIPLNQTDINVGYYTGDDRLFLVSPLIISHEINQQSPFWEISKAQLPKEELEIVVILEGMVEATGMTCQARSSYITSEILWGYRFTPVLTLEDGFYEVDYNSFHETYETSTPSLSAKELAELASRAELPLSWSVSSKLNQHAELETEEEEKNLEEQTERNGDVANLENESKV
* marks the source's active call; other numbers are inactive results; i = inactive; nt = not tested or not shown; + = active, no number.

SMILES	GluA2 TARP mod	GIRK2 activator
Cc1nnc2ccc(N3CCN(S(=O)(=O)c4ccccc4Cl)CC3)nn12	+	i
Cc1ccc(-n2nc3c(c2-n2cccc2)CN(C(=O)c2cnccn2)C3)cc1C	i	100%*
COc1ccc(S(=O)(=O)N2CCOC23CCN(C(=O)c2cc(C)oc2C)CC3)cc1	i	i
O=C(Nc1ccc(F)c(Cl)c1)N1CCC2(CC1)NC(=O)N(CCc1ccccc1)C2=O	+	i
CCOc1ccc(-c2ccc(N3CCN(C(=O)Nc4ccccc4Cl)CC3)nn2)cc1	i	i
CCCCSc1ccnc2c1c(=O)n(C)c(=O)n2C	+	nt
CCOC(=O)c1scc(-c2ccc(C)cc2)c1S(=O)(=O)N1CCN(c2ccccn2)CC1	+	i
CN(C1CCCC1)S(=O)(=O)c1ccc(C(=O)Nc2ccc3c(c2)OCO3)cc1	i	nt
CC(C)(C)c1cc(NC(=O)Cc2ccccc2Cl)n(CCO)n1	i	i
CC(C)c1cc(=O)n(CC(=O)NCCc2c[nH]c3ccccc23)cn1	i	i
O=C(Cc1csc(Nc2cccc(Cl)c2)n1)NCC1CCCO1 (stereo not given)	i	i
COc1ccc(S(=O)(=O)N2CCN(c3ccc(C)c(C)c3)CC2)cc1	i	nt
CN1CCN(n2c3c(c(SCC(=O)NCc4ccccc4)nc2=O)CCCC3)CC1	i	nt
COc1ccc(S(=O)(=O)N2CCCCC2CC(=O)NC2CCCCC2)cc1 (stereo not given)	i	nt
COc1cc(OC)c(NC(=O)Cn2nc3c(cc2=O)CCCC3)cc1Cl	+	i
COc1ccc(C(CNC(=O)c2ccccc2Br)N2CCOCC2)cc1 (stereo not given)	+	i
CCOC(=O)CSc1nnc(CCn2ccc(=O)[nH]c2=O)o1	i	i
COc1cccc(N2C(=O)c3cccc4c(N5CCCCCC5)ccc(c34)C2=O)c1	i	nt
O=C(NCC(O)(c1cccs1)C1CC1)C1c2ccccc2Oc2ccccc21 (stereo not given)	+	i
O=C(CCCS(=O)(=O)c1ccccc1)Nc1ccccc1Oc1ccccc1	i	i
O=C(CCc1ccccc1)Nc1ccc2c(c1)CN(S(=O)(=O)c1ccccc1)CC2	i	i
COc1ccccc1CNC(=O)c1ccc(S(=O)(=O)N2CCOCC2)o1	i	i
Cc1ccccc1C(=O)N1CCC2(CC1)CC(=O)c1ccccc1O2	+	nt
Cc1nn(C2CCS(=O)(=O)C2)c(C)c1CC(=O)Nc1ccc(F)c(Cl)c1 (stereo not given)	i	i
Cn1c(-c2cccs2)nn(CCNC(=O)C(C)(C)Oc2ccc(Cl)cc2)c1=O	i	i
SMILES	GluA2 TARP mod	GIRK2 activator
CCOC(=O)C1CCN(CC(O)COc2ccccc2C(C)=O)CC1 (stereo not given)	i	nt
CC(C)CCn1c(C2CC(=O)N(Cc3ccc(F)cc3)C2)nc2ccccc21 (stereo not given)	i	nt
CCS(=O)(=O)c1ccc(C(=O)Nc2sc(C(=O)OC)c(C)c2C#N)cc1	+	i
CCOc1ccccc1C(=O)NCC(O)(c1ccccc1)C1CC1 (stereo not given)	+	nt
CCCN1C(=O)/C(=C/c2ccc(N3CCCC3)cc2)NC1=S	+	nt
CCOc1ccc2nc(N(CCN3CCOCC3)C(=O)c3ccc(S(C)(=O)=O)cc3)sc2c1	+	nt
Cc1cc(C)n(CCN2CCN(C(=O)c3c(-c4ccccc4Cl)noc3C)CC2)n1	i	i
COc1ccc(-c2nnc(NC(=O)c3ccc(F)cc3)o2)cc1OC	i	i
COc1ccc(S(=O)(=O)N(C)CCCC(=O)O)cc1N(C)S(=O)(=O)c1ccccc1	i	nt
O=C(Nc1ccc2c(c1)CN(S(=O)(=O)c1ccccc1)CC2)c1cnccn1	+	i
COc1ccc(NC(=O)NCC2CCN(Cc3ccccc3SC)CC2)cc1OC	i	i
COc1ccc(S(=O)(=O)CC(=O)Nc2nc(-c3ccccc3)c(C(=O)c3ccccc3)s2)cc1	i	i
O=C(NCCC(O)c1cccs1)C1(c2ccc(Cl)cc2)CCCC1 (stereo not given)	+	i
O=C1CC2(CCCC2)CC(=O)N1c1ccccc1Cl	i	nt
Cn1ccc(C(=O)N2CCNC(=O)C2(C)C)n1	i	i
CCCCOc1ccc(NC(=O)Nc2ccc3c(c2)CC(=O)N3)cc1	i	i
CCOc1ccc(-c2cc(=O)n(CCCC(=O)N3CCN(S(C)(=O)=O)CC3)cn2)cc1	i	i
O=C(Nc1cccc(-c2cnc3n2CCC3)c1)c1ccc2c(c1)OCO2	+	i
COc1ccc(S(=O)(=O)CCC(=O)Nc2nc3cc(OC)c(OC)cc3s2)cc1	i	i
Cc1cc(F)ccc1S(=O)(=O)NCC1CCN(c2ccccn2)CC1	i	i
CCOC(=O)N1CCC(NC(=O)c2nc(-c3cnccn3)no2)CC1	i	i
Cc1cc(C)c2c(n1)nn1c(NCc3ccccn3)cc(C)nc21	i	i
CN(c1ccsc1C(=O)Nc1ccc(F)c(F)c1)S(=O)(=O)c1ccccc1	i	i
CCc1ccc(N2CC(C)Cn3c2nc2c3c(=O)n(CC(N)=O)c(=O)n2C)cc1 (stereo not given)	i	nt
Cc1cc(C)c(C)c(OCC(O)CN2C(C)(C)CC(O)CC2(C)C)c1 (stereo not given)	+	i
SMILES	GluA2 TARP mod	GIRK2 activator
COc1cn(CC(=O)Nc2ccc3c(c2)OCCO3)c(CSc2nccc(C)n2)cc1=O	i	i
Cc1ccc(NC(=O)C(=O)NCC2CCN(S(=O)(=O)C3CC3)CC2)cc1F	i	i
CCSc1ccccc1C(=O)N1CCN(c2ncnc3c2nnn3-c2ccc(C)cc2)CC1	i	nt
CCC(=O)c1ccc(OC(=O)c2ccc(OC)c(Br)c2)cc1	i	nt
CC(C)OC(=O)C1(C(=O)OC(C)C)CC2(COC(c3ccccc3)OC2)C1	+	i
COc1cc(C)ccc1OCC(=O)N1CCN(c2ccc3nncn3n2)CC1	i	i
C=CCN1CC(c2nc3ccccc3n2Cc2ccccc2Cl)CC1=O (stereo not given)	i	nt
O=C(Cc1ccc(NC(=O)C2(c3ccccc3)CCOCC2)cc1)N1CCCC1	nt	i
COc1ccccc1-c1nnc(NC(=O)Cc2ccc(S(C)(=O)=O)cc2)o1	+	nt
O=S(=O)(NCCCN1CCOCC1)c1cccc2cnccc12	i	i
COc1ccc(-c2nnc(NC(=O)C3CC3)o2)c(OC)c1	+	nt
CCN1CCN(C(=O)c2cnn3c(C(F)F)cc(-c4ccccc4)nc23)CC1	i	nt
COc1cccc(NC(=O)Nc2ccc(N3CCCS3(=O)=O)cc2)c1	i	i
O=C(CCN1C(=O)c2ccccc2S1(=O)=O)Nc1ccc(S(=O)(=O)Nc2ncccn2)cc1	i	i
COc1ccc(S(=O)(=O)N2CCN(c3ccc4nnc(-c5ccco5)n4n3)CC2)cc1	+	i
CCn1ccnc1N1CCN(C(=O)c2ccc(Br)o2)CC1	nt	i
Cc1cc(C)n(CCN2CCCN(C(=O)Nc3ccccc3)CC2)n1	i	i
COCCNC(=O)Cn1nc2c(c1NC(=O)C1(c3ccc(Cl)cc3)CCCC1)CSC2	+	i
